Data reported in the OligoGym collection.
Further: reference of the scale not given here.

These sequences were tested against FPGS (assay: pooled miR-30 sensor sort-seq; sequence = guide strand). Settings: shRNA.
Work on TGTCTGAGGGTCACCCCGCTGG yielded a sensor-assay potency score (higher = more potent) of -0.513. In the case of TAGAGGACATGAGATCTGCTGG, the sensor-assay potency score (higher = more potent) is reported as -0.333. Work on TTGGTGAAGAGCTCAGGACTGA yielded a sensor-assay potency score (higher = more potent) of -0.348. For TTGCCTGTGGATGACACCTCTG, the sensor-assay potency score (higher = more potent) was -0.989. TTCTGTTGGTCTGCGTTGCCTG showed a sensor-assay potency score (higher = more potent) of -0.416. Sequence TCTTCGTCCAGGTGGTTCCAGT has a sensor-assay potency score (higher = more potent) of -0.895. For ATACATTCCGTGAAGGCACAGG, the sensor-assay potency score (higher = more potent) was 0.476. For TCTGTTGGTCTGCGTTGCCTGT, the sensor-assay potency score (higher = more potent) was -0.767. Sequence TGCCTGTGGATGACACCTCTGT has a sensor-assay potency score (higher = more potent) of -0.547. Work on ATTGATGCGGATCCGCTCCCGA yielded a sensor-assay potency score (higher = more potent) of -1.01. For TCACTGTGAAGTTCTGTTGGTC, the sensor-assay potency score (higher = more potent) was 0.188. In the case of TTCCGTGAAGGCACAGGTGGAG, the sensor-assay potency score (higher = more potent) is reported as 0.0376. With TTCACCTGCTCCAGGTAGCCGG the sensor-assay potency score (higher = more potent) was -1.54. TCCTTGGTCTCCTCCAGCCGGT gave a sensor-assay potency score (higher = more potent) of -1.92. TTCAGGTTGGAGCACAGTGAAG was tested, and the sensor-assay potency score (higher = more potent) was -1.98. With TGAAGAGCAAGACTCGAACCTC the sensor-assay potency score (higher = more potent) was -0.155. With TATAGAGGACATGAGATCTGCT the sensor-assay potency score (higher = more potent) was 0.932. Sequence TTGATGCGGATCCGCTCCCGAA has a sensor-assay potency score (higher = more potent) of -1.62. For TTGGTCTGCGTTGCCTGTGGAT, the sensor-assay potency score (higher = more potent) was -1.06. Sequence TTCCTGATGATGTTGGTGCAGT has a sensor-assay potency score (higher = more potent) of -0.727. Sequence TGAAGTTCTGTTGGTCTGCGTT has a sensor-assay potency score (higher = more potent) of -0.752. Sequence TAGCATTGAAGAGCAAGACTCG has a sensor-assay potency score (higher = more potent) of -0.404. TTCTCTTGGAGGAAGACGTGGA was tested, and the sensor-assay potency score (higher = more potent) was 0.047.
